PKD1 kinase inh = inhibitors of human PKD1 kinase | PKD1 kinase fluorescence polarization assay | inhibition, % (no concentration beside the values) | 200,000 compounds, 0.056% hits; in the data active = inhibition above about 50%
Redox H2O2 prof = compounds producing H2O2 with reducing agent – biochemical, NIH compound library profiling, artefact control for MLSCN library redox annotation, primary screen | DTT-dependent redox cycling H2O2, phenol red/HRP absorbance; 100% = 100 µM peroxide control, 0% = buffer | activation, % at 10 µM | 200,000 compounds, 0.03% hits | AID 878;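 active = activation of at least 50% relative to the plate's high and low controls in the primary single-dose screen; inactive = activation below 50%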;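 note: compound incubated with DTT at 0.8 mM final as the reducing agent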
UBC9 SUMO inh = SUMOylation inhibition; P63279; HTRF SUMOylation assay, SAE1/SAE2 + UBC9, in vitro; inhibition, % at 35 µM; 290,000 compounds, 0.36% hits; AID 2006; in the data active = inhibition above about 50%, passing the limit was not always enough
Furin inh = inhibitors of human furin | 220,000 compounds, 0.061% hits | inhibition, % at 20 µM or 30 µM | purified furin, fluorogenic substrate cleavage; in the data active = inhibition above about 25%
FAS-TE inh = FAS thioesterase (human) inhibition; recombinant FAS-TE, OMFH fluorogenic substrate, fluorescence endpoint; inhibition, % at 15 µM; 360,000 compounds, 0.67% hits;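 active = compounds whose normalised, plate-corrected inhibition of enzyme fluorescence in the single-dose primary screen is 50% or more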
p97 inhibitor = human p97 ATPase inhibition. inhibition, % at 8 µM. P55072. 220,000 compounds, 0.42% hits. recombinant p97 ATPase, Kinase-Glo ATP luminescence, 3 h; in the data active = inhibition above about 15%
Target sequence (P55072 whole entry, looked up): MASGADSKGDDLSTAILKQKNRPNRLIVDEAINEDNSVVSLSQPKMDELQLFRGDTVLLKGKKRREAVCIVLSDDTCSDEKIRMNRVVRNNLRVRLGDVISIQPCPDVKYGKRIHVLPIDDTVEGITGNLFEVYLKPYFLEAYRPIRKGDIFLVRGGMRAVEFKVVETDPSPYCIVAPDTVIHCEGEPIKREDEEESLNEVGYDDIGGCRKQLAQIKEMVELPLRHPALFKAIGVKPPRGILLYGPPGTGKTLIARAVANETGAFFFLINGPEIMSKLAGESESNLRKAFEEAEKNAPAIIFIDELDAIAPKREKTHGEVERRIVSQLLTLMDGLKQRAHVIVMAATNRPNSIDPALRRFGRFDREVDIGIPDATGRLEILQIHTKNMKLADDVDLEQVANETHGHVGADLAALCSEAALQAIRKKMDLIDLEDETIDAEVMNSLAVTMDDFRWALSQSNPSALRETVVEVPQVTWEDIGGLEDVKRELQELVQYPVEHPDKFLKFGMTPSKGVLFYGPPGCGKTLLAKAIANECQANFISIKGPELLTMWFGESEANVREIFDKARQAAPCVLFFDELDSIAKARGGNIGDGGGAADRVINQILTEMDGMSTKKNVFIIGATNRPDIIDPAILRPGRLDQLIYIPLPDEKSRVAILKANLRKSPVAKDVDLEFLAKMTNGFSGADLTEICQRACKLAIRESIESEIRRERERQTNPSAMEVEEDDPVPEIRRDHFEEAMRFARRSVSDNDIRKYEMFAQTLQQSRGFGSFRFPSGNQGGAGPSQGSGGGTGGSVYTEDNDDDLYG
p97 confirm = human p97 ATPase inhibition, confirmation. shares compounds with p97 inhibitor. 760 compounds, 44% hits. recombinant p97 ATPase, Kinase-Glo ATP luminescence. inhibition, % at 8 µM;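 active = percent inhibition of p97 ATPase above a set limit, the primary screen's mean plus 3 SD, cut at about 15% in these data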
Of the large screens only hits and unclear results are named; the others gave an inactive call (follow-up assays come after a bar, where shown); ! = not active in a repeat. Sampled rows, rich in hits. Any-hit rate of the full collection: about 1.2%.

CSc1ccccc1NC(=O)Nc1ccc(F)c(Cl)c1	p97 inhibitor 25 | p97 confirm inactive
COc1ccc(NCC(=O)N/N=C/c2cc([N+](=O)[O-])ccc2N2CCCC2)cc1	none
Cc1ccc(C(=O)Nc2ccccc2OC(F)F)cc1	none
Cn1c2ccccc2c(=O)c2c(=O)n(Cc3ccco3)c(-c3ccc(Cl)cc3Cl)nc21	p97 inhibitor 33 (no result: PKD1 kinase inh, Redox H2O2 prof, FAS-TE inh) | p97 confirm 24
CC(=O)c1ccc(C(=O)N2CCC(n3nccc3NC(=O)C3CC3)CC2)cc1	none (no result: PKD1 kinase inh, Redox H2O2 prof, Furin inh, p97 inhibitor)
Fc1ccc(Nc2nc(NCc3ccco3)c3ccccc3n2)cc1	p97 inhibitor 27 (no result: PKD1 kinase inh, Redox H2O2 prof) | p97 confirm 34
COc1ccc(/C=N/N(C)c2cc(=O)n(C)c(=O)[nH]2)cc1OC	p97 inhibitor 18 | p97 confirm inactive
C=CCc1ccccc1OCC(O)CN1CCN(Cc2ccc3c(c2)OCO3)CC1 (configuration not stated)	p97 inhibitor 16! | p97 confirm inactive
CC1(C(=O)NS(=O)(=O)c2ccc(F)cc2F)CCN1C(=O)Cc1ccc(-c2ccccc2)cc1 (configuration not stated)	none (no result: PKD1 kinase inh, Redox H2O2 prof, UBC9 SUMO inh, Furin inh, p97 inhibitor)
CCOc1ccccc1NC(=O)c1cc(C(=O)c2cc(Br)ccc2O)coc1=N	p97 inhibitor 25 | p97 confirm 34
C#CCOCCOCCOCCNc1nc(N2CCN(C(=O)[C@H]([C@@H](C)CC)n3cc([C@@H](N)Cc4ccc(O)cc4)nn3)CC2)nc(N2CCN(C(=O)[C@H]([C@@H](C)CC)n3cc([C@@H](N)CC(C)C)nn3)CC2)n1	p97 inhibitor 18 | p97 confirm inactive
Cc1[nH]n(-c2ccccc2)c(=O)c1/C=C1/C=c2ccccc2=N1	none
COc1ccc(N(/N=C2\Sc3ccccc3C2=O)C(C)=O)cc1	p97 inhibitor 22 | p97 confirm 21
c1cncc(-c2nc(NCc3ccc4c(c3)OCO4)c3ccccc3n2)c1	p97 inhibitor 17 (no result: PKD1 kinase inh, Redox H2O2 prof) | p97 confirm 21
O=C(CCc1ccccc1)NC(c1cccs1)c1cc(Cl)c2cccnc2c1O (configuration not stated)	p97 inhibitor 19 | p97 confirm inactive
C#CCOCCOCCOCCNc1nc(N2CCN(C(=O)C(Cc3ccc(O)cc3)n3cc(C(N)CC(C)C)nn3)CC2)nc(N2CCN(C(=O)C(Cc3cc4ccccc4[nH]3)n3cc(C(N)Cc4ccc(O)cc4)nn3)CC2)n1 (configuration not stated)	p97 inhibitor 19 (no result: FAS-TE inh) | p97 confirm 20
COc1ccccc1NS(=O)(=O)c1cccc(NS(=O)(=O)c2cc(C(=O)O)ccc2OC)c1	none (no result: PKD1 kinase inh, Redox H2O2 prof, UBC9 SUMO inh, Furin inh, p97 inhibitor)
COc1ccc(OC)c(Nc2nc(N)nc(CCl)n2)c1	p97 inhibitor 25 (no result: PKD1 kinase inh, Redox H2O2 prof) | p97 confirm 25
Cc1cc(OC(=O)c2ccc(S(=O)(=O)N3CCCCC3)cc2)c([N+](=O)[O-])c(=O)[nH]1	p97 inhibitor 15 | p97 confirm inactive
COCCOC(=O)C(CC(=O)O)NCc1ccco1 (configuration not stated)	p97 inhibitor 16 (no result: PKD1 kinase inh, Redox H2O2 prof) | p97 confirm inactive
Nc1cccc2c1C(=O)N(C(=O)/C=C/c1cccc(Br)c1)C2=O	p97 inhibitor 17 (no result: PKD1 kinase inh, Redox H2O2 prof) | p97 confirm 19
COC(=O)C(CC(=O)O)NCc1ccco1 (configuration not stated)	none (no result: PKD1 kinase inh, Redox H2O2 prof)
COc1cc(NC(=O)C2(C)CCN2C(=O)C(C)C)cc(OC)c1OC (configuration not stated)	none (no result: PKD1 kinase inh, Redox H2O2 prof, UBC9 SUMO inh, Furin inh, p97 inhibitor)
O=[N+]([O-])c1c(-c2cn[nH]c2)n[nH]c1-c1cn[nH]c1	p97 inhibitor 25 (no result: PKD1 kinase inh, Redox H2O2 prof) | p97 confirm 36
COc1cccc(C(=O)Nc2cc(C(=O)NCc3ccc(C)cc3)ccc2N2CCC3(CC2)CC(c2ccccc2)=NO3)c1	none (no result: PKD1 kinase inh, Redox H2O2 prof, Furin inh, p97 inhibitor)
Cn1c(N)c(C(=O)CSc2nc(C3CC3)n(-c3ccccc3)n2)c(=O)[nH]c1=O	none (no result: PKD1 kinase inh, Redox H2O2 prof, UBC9 SUMO inh, Furin inh, p97 inhibitor)
Cc1ccc(C)c(S(=O)(=O)N2CCCOC2CNC(=O)C(=O)NC2CC2)c1 (configuration not stated)	none (no result: PKD1 kinase inh, Redox H2O2 prof, Furin inh, p97 inhibitor)
Cc1ccccc1OC(=O)c1cccnc1	none (no result: PKD1 kinase inh, Redox H2O2 prof, Furin inh, p97 inhibitor)
CCOc1ccc(CCNc2nc3ccc(C)cc3n3cnnc23)cc1OCC	none (no result: PKD1 kinase inh, Redox H2O2 prof, Furin inh, p97 inhibitor)
CC(C)c1ccc(C(=O)COC(=O)C(O)c2ccccc2)cc1 (configuration not stated)	none (no result: PKD1 kinase inh, Redox H2O2 prof, UBC9 SUMO inh, Furin inh, p97 inhibitor)
Cc1ccc(-c2csc(/C(C#N)=C(\O)CCl)n2)cc1	none
COc1ccc(NC(=O)CSc2ccc3nnc(-c4ccccn4)n3n2)cc1OC	none (no result: PKD1 kinase inh, Redox H2O2 prof, Furin inh, p97 inhibitor)
CC(C)(C)c1ccc(OCC(=O)NCCN2CCOCC2)cc1	none (no result: PKD1 kinase inh, Redox H2O2 prof, Furin inh, p97 inhibitor)
CCOC(=O)/C=C/C(=O)OCC(=O)N1CCN(C(=O)c2ccco2)CC1	none (no result: PKD1 kinase inh, Redox H2O2 prof, Furin inh, p97 inhibitor)
COc1ccc(C(C)=O)cc1COc1ccccc1[N+](=O)[O-]	none

Source: PubChem BioAssay (several laboratories)
